HPGD block: HPGD (human) dehydrogenase inhibition; P15428; purified HPGD, NADH fluorescence kinetic, PGE2 substrate; Potency, µM, without a hit: at the highest dose activity change, negative = inhibition, usual class: inhibitors; actives 4.3% (n = 150,000); active means well fitted inhibition curve with a large enough effect, not every such curve was filed as active; inconclusive means small, poorly fitted or top-dose-only effect, or another doubt; inactive means no such curve, though single readings can be large or run the other way
Target sequence (P15428 whole entry, looked up): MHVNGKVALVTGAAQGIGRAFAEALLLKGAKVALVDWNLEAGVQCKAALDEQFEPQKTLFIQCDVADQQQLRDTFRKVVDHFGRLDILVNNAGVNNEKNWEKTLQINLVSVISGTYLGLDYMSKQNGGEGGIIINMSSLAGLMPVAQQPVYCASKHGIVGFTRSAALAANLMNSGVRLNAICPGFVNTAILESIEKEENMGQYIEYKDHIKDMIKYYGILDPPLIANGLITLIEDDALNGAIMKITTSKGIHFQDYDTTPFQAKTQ
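NADH formation kinetics: reaction with 30 uM PGE2 and 1 mM NAD+ (final), 20 nM enzyme, Tris-HCl pH 8 with Tween 20, after 15 min compound preincubation at room temperature. Fluorescence change, last versus first of five reads.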
Tau fibril FP: inhibitors of human tau fibril formation; P10636; K18 P301L tau heparin fibrillization, Alexa594 FP, 6 h; Potency, µM (highest dose often 57.7 µM), without a hit: at the highest dose activity, negative = inhibition, hits mostly inhibitors; actives 0.39% (n = 280,000); AID 1468; further: nearly all actives have a fitted effect of over 55% in size
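Steps: dispense K18 P301L tau (15 uM plus 0.24 uM Alexa 594 tracer, final) in pH 7 sodium acetate; add compound; add heparin (20 uM final); incubate 6 hr, 37 C; add ThT (30 uM final); after 1 hr ambient, read FP.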
NPSR antag: antagonists of human neuropeptide S receptor cAMP signaling; Potency, µM (highest dose often 38.3 µM), for inactives: top-dose activity change, negative = inhibition, usual class: inhibitors; Q6W5P4; CHO-NPSR cells, cAMP TR-FRET, antagonist mode; actives 1% (n = 220,000); further: nearly all actives have a fitted effect of over 50% in size
Target sequence (Q6W5P4 whole entry, looked up): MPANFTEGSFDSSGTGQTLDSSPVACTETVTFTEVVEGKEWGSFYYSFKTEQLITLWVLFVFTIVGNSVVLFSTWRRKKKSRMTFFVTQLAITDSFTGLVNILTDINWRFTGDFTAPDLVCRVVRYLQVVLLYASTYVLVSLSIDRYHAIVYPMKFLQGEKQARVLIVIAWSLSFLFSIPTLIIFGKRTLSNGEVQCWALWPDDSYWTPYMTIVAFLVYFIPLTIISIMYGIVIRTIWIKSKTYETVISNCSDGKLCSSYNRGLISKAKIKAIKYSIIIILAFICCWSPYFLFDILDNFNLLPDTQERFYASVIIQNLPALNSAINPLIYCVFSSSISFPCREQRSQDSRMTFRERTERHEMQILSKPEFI
Tau fibril ThT: tau fibrillization inhibition (ThT binding); actives 2.1% (n = 270,000); P10636; Potency, µM (series often up to 57.4 µM), inactives show at the highest dose activity, negative = inhibition, actives largely listed as inhibitors; AID 1460; recombinant tau K18 P301L, heparin-induced fibrillization, ThT fluorescence; further: nearly all actives have a fitted effect of over 55% in size
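Aggregation was driven by heparin (20 uM final) acting on recombinant tau […] bearing P301L in 100 mM sodium acetate pH 7; fibrils were detected with Thioflavin T.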
Tau fluor counter: counter-screen for tau fibril formation inhibitors. tau K18 P301L (four-repeat tau fragment) Alexa594 fluorescence, heparin fibrillization. Potency, µM (doses to about 57.7 µM), for inactives: at the top dose activity change, negative = decrease. actives 0.93% (n = 280,000); further: nearly all actives have a fitted effect of over 55% in size
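Human K18 P301L tau (15 uM unlabeled plus 0.24 uM Alexa 594-labeled, final) in 100 mM sodium acetate pH 7 was mixed with compound and 20 uM heparin and incubated 6 hr at 37 C.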
ALDH1A1 inh: inhibitors of human aldehyde dehydrogenase 1A1 | Potency, µM (highest dose often 75.3 µM), inactives show at the top dose activity, negative = inhibition, actives largely listed as inhibitors | actives 7.3% (n = 220,000) | P00352 | Purified ALDH1A1, NADH fluorescence, propionaldehyde substrate; active means well fitted inhibition curve with a large enough effect, not every such curve was filed as active; inconclusive means small, poorly fitted or top-dose-only effect, or another doubt; inactive means no such curve, though single readings can be large or run the other way;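 further: plate controls were no enzyme wells and a reference inhibitor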
* hit, by the source's call; ? = inconclusive; · = not tested or not shown; [ ] = remark or other dose. Only some compounds are listed: those with a hit (about 9.5% of all), similar ones and a draw of the others. Unless noted, the call rests on the fitted dose curve; in most records, active means well fitted curve in the direction sought with a large enough effect; inconclusive means small, poorly fitted or top-dose-only effect, or another doubt; inactive means no such curve, though single readings can be large; an effect the other way counts as inactive or inconclusive. Unless noted, on the % scale 0 is the no-effect control and ±100 the full control effect; potency means the concentration at half of the fitted maximal effect.

SMILES	HPGD block	Tau fibril FP	NPSR antag	Tau fibril ThT	Tau fluor counter	ALDH1A1 inh
COc1cc(/C=C2/SC(=O)N(Cc3ccccc3)C2=O)ccc1OCc1ccncc1	?	-8%	?	-1%	0%	176%
CCOc1nc(OCC)c2cnn(C)c2n1	·	2%	5%[7.67 µM]	-1%	-2%	·
CC(C)CCn1c(O)c(N=NC(=O)Cn2ccc(C(F)(F)F)n2)c2ccccc21	-5%	3%	-27%	-8%	-11%	-1%
CC(=O)N1CCCC1c1nc2ccccc2n1Cc1ccccc1Cl (centres undefined)	·	6%	·	4%	-4%	·
N#Cc1c(NC(=O)C2C3C=CC(C3)C2C(=O)O)sc2c1CCCCC2 (centres undefined)	·	6%	-10%	-16%	-6%	13µM*
CC12CCC(c3c(C(=O)Nc4nccs4)nn(-c4ccccc4)c31)C2(C)C (centres undefined)	-21%	-1%	?	-4%	-2%	4µM*
CCN1CCN(c2c(C(=O)c3ccc(OC)cc3)cnc3ccccc23)CC1	·	-2%	-24%	-5%	-2%	2.8µM*
O=c1cc(O)nc(-c2ccc(Cl)cc2)s1	·	3%	-6%	6%	1%	16µM*
O=[N+]([O-])c1c(NCCCO)cc(N2CCN(Cc3ccc4c(c3)OCO4)CC2)c2nonc12	-19%	8%	16%	?	12%	2%
O=[N+]([O-])c1cc(C(F)(F)F)ccc1NCCNC(=S)Nc1ccc(Cl)cc1	-13%	20µM*	-29%[46.1 µM]	11µM*	7.1µM*[quencher]	-7%
CCCCCCCCCCCC(=O)NC(Cc1ccc(OC)c([N+](=O)[O-])c1)C(=O)O (centres undefined)	·	2%	-5%	-17%	-6%	·
CN1/C(=C/c2cc[n+](C)c3ccccc23)C=Cc2ccccc21	·	?	?	7.1µM*	-30%	-7%
CC1CCC(NC(=S)NCCN(C)C)CC1 (centres undefined)	·	1%	18%	-4%	-5%	1.6µM*
COC(=O)c1sccc1NC(=O)c1cccnc1	28µM*	0%	-10%[46.1 µM]	-5%	3%	-5%
CCOC(=O)c1c(NC(=O)CS(=O)(=O)c2ccc(C)cc2)sc2c1CCCCC2	·	?	·	-12%	-28%	·
CN(C)CCCCl	-1%	·	·	·	·	8%
CCOc1ccc(N=C2NN=C(c3cc(C)n(CC4CCCO4)c3C)CS2)cc1 (centres undefined)	·	-2%	-4%	?	-7%	?
CCN(C(=O)c1cccs1)c1nnc(-c2ccncc2)s1	-11%	0%	-19%[46.1 µM]	-9%	-4%	-16%
CCOc1ccc(C(=O)c2oc3ccccc3c2NC(=O)c2cc(-c3ccc(C)cc3)on2)cc1	·	-2%	·	0%	-3%	·
CCOc1ccc(CNc2cccc(SC)c2)cc1	·	-37%	-4%	16µM*	-31%	?
O=C(Nc1cc(Cl)ccn1)C1CCN(S(=O)(=O)c2cccs2)CC1	-3%	-9%	-10%[46.1 µM]	-6%	-11%	8.9µM*
Cc1cccc(Nc2ncnc3c2cnn3Cc2ccccc2)c1	·	?	-11%	2%	?	22µM*
COC(=O)c1c(-c2cccs2)csc1NC(=O)c1cc(OC)cc(OC)c1	·	?	·	?	-29%	·
CC(C)c1ccc(/C=C2\CC/C(=C\C=N\N(C)C)C2=O)cc1	-23%	?	-17%[46.1 µM]	3.2µM*	-19%	0.4µM*
Cc1nc2sc3c(c2c(=O)[nH]1)CCC3	-15%	2%	-12%[46.1 µM]	9%	6%	-10%
SMILES	HPGD block	Tau fibril FP	NPSR antag	Tau fibril ThT	Tau fluor counter	ALDH1A1 inh
CC(C)NC(=O)CC(=O)N/N=C/c1ccc(Br)cc1	-11%	-6%	-7%[46.1 µM]	2%	-1%	-7%
COc1cc(C=O)ccc1OS(=O)(=O)c1ccccc1[N+](=O)[O-]	18µM*	1%	21%	-4%	-1%	8.9µM*
Cc1ccc(Cn2c(Cc3ccccc3)nc3ccccc32)cc1	-6%	-3%	-26%[46.1 µM]	?	-17%	4%
Cc1ccc(-c2csc(Nc3ccc(S(N)(=O)=O)cc3)n2)o1	·	15%	-12%	?	?	2.2µM*
CCCc1cc2c(c(=O)o1)C(O)C1OC1C2=O (centres undefined)	·	6%[11.6 µM]	·	?	?	4µM*
CCOC(=O)c1c(C)[nH]c(C2=NNC(=Nc3ccccc3OC)SC2)c1C	-15%	-9%	-20%	7.9µM*	?	2%
CN1CCN(c2oc(-c3ccco3)nc2S(=O)(=O)c2ccccc2)CC1	-16%	2%	10%[7.67 µM]	-9%	-5%	28µM*
COc1cc(SC)ccc1C(=O)N(Cc1ccccc1)c1ccccn1	·	2%	12%	-4%	-3%	3%
CC12C=C(/C=C/CCc3ccco3)C(C)(C1)[C@H](CCc1ccco1)CC2=O (some centres undefined)	-4%	-3%	·	1%	0%	?
COc1ccc(CCNc2nnc(Sc3nnnn3-c3ccccc3)s2)cc1OC	-7%	5%	-12%[46.1 µM]	-10%	-11%	18µM*
O=C(COC(=O)c1c(Cl)cccc1Cl)NC1CCCCC1	·	-3%	-5%	-4%	-1%	0%
O=c1cc(-c2ccccc2Cl)oc2ccc([N+](=O)[O-])c(O)c12	11µM*	-3%[81.3 µM]	-23%	11µM*	-18%[81.3 µM]	14%
Cc1cc(=O)[nH]c(SCC(=O)/C=C2\N(C)c3ccccc3C2(C)C)n1	-13%	?	13%	?	25µM*[fluorescent]	-8%
C=CC1=C(C)/C(=C/c2[nH]c(Cc3[nH]c(/C=C4\NC(=O)C(C)=C4C=C)c(C)c3CCC(=O)O)c(CCC(=O)O)c2C)NC1=O	-19%	?	·	10µM*	?	?
CCCCn1c(=O)c2c(c3ccccc31)OCC(=O)N2	-11%	-7%	-4%[46.1 µM]	-3%	3%	20µM*
O=C(COc1ccccc1)NCC(=O)N/N=C/c1ccco1	?	-3%	14%	13%	9%	12µM*
COc1ccc(C2NC(=S)N(c3ccccc3)C(C)=C2C(=O)Nc2ccccc2)cc1 (centres undefined)	-16%	10%	?	-13%	-24%	2µM*
C=CCn1c(=O)/c(=C/c2ccc(O)cc2)s/c1=C(/C#N)c1nnc2n1CCCCC2	-11%	8%	?	?	-14%	?
Cc1cccc(N2CN(Cc3ccco3)CNC2=S)c1C	4%	6%	-6%[46.1 µM]	1%	4%	6%
COc1ccc(Br)cc1CNc1ccc(O)cc1	-18%	25µM*	-16%[46.1 µM]	13µM*	?	10µM*
COc1ccccc1NS(=O)(=O)c1cccc(NC(=O)Nc2ccccc2)c1	-9%	?	1%	15%	?	9%
O=C1c2c(O)ccc([N+](=O)[O-])c2C(=O)c2c([N+](=O)[O-])ccc(O)c21	?	·	·	·	·	3%

Screening results (PubChem BioAssay)
